Assay outcomes from PubChem BioAssay.
Only some compounds are listed: those with a hit (about 1.9% of all), similar ones and a draw of the others.
Bfl-1 A1 inh – inhibitors of the anti-apoptotic protein A1, read as caspase activation. AID 2462. MEF A1-2A-BIM cells, Caspase-Glo 3/7 luminescence, 3 h; percent of clofoctol response, vehicle zero. 330,000 compounds, 0.066% hits. caspase activation, % (test concentration not listed);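 active means over half of replicate activation scores above 10%, or exactly half above 10 with the replicate mean above 10; inconclusive means replicate mean below 10 yet half the replicates above 10; inactive means over half of replicates below 10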
Neddylation inh – inhibitors of human cullin neddylation | 360,000 compounds, 0.58% hits | AID 651699 | TR-FRET cullin neddylation, biochemical | inhibition, % at 25 µM | P61081+Q13564; in the data active means inhibition above about 36%
GSIS activator – GLuc luminescence reporter in INS-1E cells, primary screen for activators of glucose-dependent secretion of insulin. INS-1E GLuc reporter insulin secretion, 2-3 h. activation, % at 16.6 µM. 370,000 compounds, 0.61% hits;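 active means lowest replicate activation of at least 40%, so every replicate reaches that level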
Vif imaging – blocks HIV Vif function; HEK293T cells, Vif self-association by quenched fluorescence, imaging, 24 h; 340,000 compounds, 0.35% hits; AID 602346; inhibition, % at 7.49 µM; in the data active means inhibition above about 50%, passing the limit was not always enough; inconclusive means no clear call, values can overlap the other calls; inactive means below about 31%
dFosB activator – activators of mouse delta FosB homodimer. P13346. purified delta FosB, TAMRA-CDK5 oligo fluorescence polarization; percent of positive-control signal above neutral wells. activation, % at 25 µM. 340,000 compounds, 0.99% hits. AID 493131;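 active means mean activation above about 17%, with every replicate also reaching it, limit read from the data, passing the limit was not always enough; inconclusive means only one of the two conditions met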
Target sequence (P13346 whole entry, looked up): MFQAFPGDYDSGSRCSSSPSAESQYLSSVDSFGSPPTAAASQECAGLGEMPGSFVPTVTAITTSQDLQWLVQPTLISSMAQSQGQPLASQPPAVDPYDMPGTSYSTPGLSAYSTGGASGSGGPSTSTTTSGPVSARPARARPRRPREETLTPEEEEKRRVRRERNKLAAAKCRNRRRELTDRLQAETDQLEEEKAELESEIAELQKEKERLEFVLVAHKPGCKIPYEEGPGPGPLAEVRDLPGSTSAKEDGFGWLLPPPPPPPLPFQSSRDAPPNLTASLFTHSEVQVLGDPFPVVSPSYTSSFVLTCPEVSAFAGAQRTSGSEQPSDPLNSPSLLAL
Large screens that a line does not name were inactive.

Cc1nc(N)nc(N)c1CCCc1ccc(Cl)c(Cl)c1	Vif imaging inconclusive, dFosB activator 27
CCc1ccc(/C(C)=N\Nc2ccc([N+](=O)[O-])cc2)cc1	Vif imaging 60.3 (no result: GSIS activator)
C[C@H]1CN([C@@H](C)CO)C(=O)Cc2cc(NC(=O)Cn3cnnn3)ccc2O[C@@H]1CN(C)C(=O)Nc1ccc(C(F)(F)F)cc1	none (no result: Bfl-1 A1 inh, Neddylation inh, Vif imaging, dFosB activator)
C[C@H]1CN([C@@H](C)CO)C(=O)CCCn2cc(nn2)CO[C@H]1CN(C)Cc1cccc2c1OCCCO2	none (no result: Bfl-1 A1 inh, Neddylation inh, Vif imaging, dFosB activator)
COc1cccc(/C=C/C(=O)OCC(=O)Nc2cccc(S(=O)(=O)NC3=NCCCCC3)c2)c1	Neddylation inh 42
O=C1N/C(=N\N=C\c2cccs2)SC1Cc1cccc(Cl)c1 (stereo unspecified)	GSIS activator 85.7
C[C@@H]1CCCCO[C@H](CN(C)Cc2ccc(C(=O)O)cc2)[C@H](C)CN([C@H](C)CO)C(=O)c2cc(NS(=O)(=O)c3ccc(Cl)cc3)ccc2O1	none (no result: Bfl-1 A1 inh, Neddylation inh, Vif imaging, dFosB activator)
COc1cccc(C#Cc2ccc3c(c2)[C@@H]2[C@@H](CCN2S(=O)(=O)c2ccc(C)cc2)[C@H](CO)N3)c1	none (no result: Bfl-1 A1 inh, Neddylation inh, Vif imaging, dFosB activator)
CCNC(=O)[C@H]1[C@H](CO)[C@H]2Cn3c(ccc(-c4ccccc4F)c3=O)[C@H]2N1C	none (no result: Bfl-1 A1 inh, Neddylation inh, Vif imaging, dFosB activator)
Cc1cccc2nc(-c3cccc(NC(=O)Cc4ccccc4)c3)cn12	none
COc1cc2sc3ccc(C#Cc4ccccn4)cc3c(=O)c2cc1OC	none
C[C@@H]1CN([C@@H](C)CO)C(=O)Cc2cc(NC(=O)Nc3ccc4c(c3)OCO4)ccc2O[C@H]1CN(C)C(=O)Nc1ccc(C(F)(F)F)cc1	none (no result: Bfl-1 A1 inh, Neddylation inh, Vif imaging, dFosB activator)
CCCn1c2ccccc2c2nnc(SCCN3CCOCC3)nc21	none (no result: GSIS activator)
C[C@@H]1CN([C@@H](C)CO)C(=O)c2cc(NC(=O)CCC(F)(F)F)ccc2O[C@@H](C)CCCCO[C@@H]1CN(C)C(=O)C1CCCCC1	none (no result: Bfl-1 A1 inh, Neddylation inh, Vif imaging, dFosB activator)
C[C@@H]1CN([C@@H](C)CO)C(=O)c2cccc(NC(=O)Nc3ccc4c(c3)OCO4)c2O[C@H]1CN(C)Cc1ccc(Oc2ccccc2)cc1	none (no result: Bfl-1 A1 inh, Neddylation inh, Vif imaging, dFosB activator)
CCCNC(=O)Nc1ccc2c(c1)OC[C@H](C)N(C(=O)c1ccccc1F)C[C@@H](C)[C@@H](OC)CN(C)C2=O	none (no result: Bfl-1 A1 inh, Neddylation inh, Vif imaging, dFosB activator)
Cc1cc(/C=C2/SC(=O)N(CC(=O)N3CCOCC3)C2=O)c(C)n1-c1ccccc1F	GSIS activator 51.5
COc1ccc(CC(=O)OCC(=O)NCc2ccc(Cl)cc2)cc1	Vif imaging 80
Cn1cc(Br)c(C(=O)NNC(=O)c2ccccc2)n1	GSIS activator 42
C=CCN1C(=O)/C(=C2/Sc3ccccc3N2CC)SC1=S	Vif imaging 84.7
O=C(Cn1[nH]c(=O)c2ccccc2c1=O)OCC(=O)c1ccc(F)cc1	GSIS activator 53
O=C(NC(=S)NCC1CCCO1)c1ccc(Cl)cc1Cl (stereo unspecified)	GSIS activator 56.4
COc1ccc(C(=O)Nc2ccc3oc(-c4cccnc4)nc3c2)cc1OC	Neddylation inh 41
CCOc1cc(C2C3=C(CC(C)(C)CC3=O)Nc3n[nH]c(C)c32)ccc1O (stereo unspecified)	GSIS activator 42.8
OCCCNc1nc(-c2ccccc2)c2cc(Br)ccc2n1	GSIS activator 55
CS(=O)(=O)Nc1ccccc1C(=O)Nc1cccc(Cl)c1	Neddylation inh 47
O=C(O[C@@H]1OC2COC(=O)c3cc(O)c(O)c(O)c3-c3c(cc(O)c(O)c3O)C(=O)O[C@@H]([C@H]1O)[C@@H]2O)c1cc(O)c(O)c(O)c1	Neddylation inh 37.8 (no result: GSIS activator)
Cc1ccc(S(=O)(=O)Nc2cccc3c2O[C@@H](CN(C)C(=O)NC2CCCCC2)[C@H](C)CN([C@@H](C)CO)C3=O)cc1	none (no result: Bfl-1 A1 inh, Neddylation inh, Vif imaging, dFosB activator)
CC(C)Oc1ccc(CN2CCC2(C)C(=O)Nc2ccc(Cl)c(Cl)c2)cc1 (stereo unspecified)	Vif imaging 58 (no result: Bfl-1 A1 inh, dFosB activator)
CN(CCCS(=O)(=O)[O-])c1ccc(/C=C/c2ccc3ccccc3[n+]2C)cc1	none
CN1CCc2[nH]c3ccc(C(=O)NN)cc3c2C1	dFosB activator 20 (no result: GSIS activator)
C[C@H](CO)N1C[C@H](C)[C@@H](CN(C)C(=O)c2cnccn2)Oc2ncc(/C=C/c3ccccc3)cc2C1=O	none (no result: Bfl-1 A1 inh, Neddylation inh, Vif imaging, dFosB activator)
COc1ccc(/C=C2\CC/C(=C\c3ccc(OC)c(OC)c3)C2=O)cc1OC	none
CCc1ccc(OC2(C)CCN(Cc3ccccc3OC(F)F)C2)cc1 (stereo unspecified)	Vif imaging 73.3 (no result: Bfl-1 A1 inh, dFosB activator)
CN1C(=O)c2cc(NC(=O)c3cnccn3)ccc2OC[C@H]2O[C@@H](CC(=O)NCC3CC3)CC[C@@H]21	none (no result: Bfl-1 A1 inh, Neddylation inh, Vif imaging, dFosB activator)
Cc1ccc(C)c(OCC(=O)N/N=C/c2c(C)nn(-c3ccccc3)c2Cl)c1C	GSIS activator 296.8, dFosB activator inconclusive
CCc1nnc(NC(=O)CSc2nc(-c3ccccc3)cc(-c3ccc(F)cc3)c2C#N)s1	Bfl-1 A1 inh 7.1 (no result: GSIS activator)
Cc1noc(C)c1S(=O)(=O)N(C)C[C@@H]1Oc2ccc(NC(=O)Nc3ccccc3)cc2CC(=O)N([C@H](C)CO)C[C@@H]1C	none (no result: Bfl-1 A1 inh, Neddylation inh, Vif imaging, dFosB activator)
O=C(NCCC1=CCCCC1)C(=O)NCC(c1ccco1)N1CCN(c2ccccc2)CC1 (stereo unspecified)	GSIS activator 125.9
COc1ccc(NC(=O)N(C)C[C@@H]2Oc3ccc(NC(=O)C4CC4)cc3C(=O)N([C@@H](C)CO)C[C@H]2C)cc1	none (no result: Bfl-1 A1 inh, Neddylation inh, Vif imaging, dFosB activator)
CCOC(=O)c1cc2sccc2n1CC(=O)N1c2ccccc2CC1C (stereo unspecified)	GSIS activator 472
COc1cccc(/C=N/Nc2nc3ccccc3[nH]2)c1OC	none (no result: GSIS activator)
COC(=O)c1ccc(CNC(=O)COC(=O)/C=C/c2ccc(O)c(OC)c2)cc1	none (no result: GSIS activator)
COc1ccc(-c2[nH]c3ccccc3c2SCCN)cc1	GSIS activator 57
CCOc1ccc(OCCC(=O)N(CC)CC(=O)NCc2cccs2)cc1	GSIS activator 41.1
COc1ccc(C(=O)Nc2ccc(N3CCCC3)cc2)cc1	dFosB activator 28.8 (no result: GSIS activator)
CNc1nc(Sc2ccccc2)cc(C(F)(F)F)n1	GSIS activator 51
COc1ccc(-c2ccc(C3[C@H]4CNC[C@@H]3N4C(=O)Nc3ccc(C(F)(F)F)cc3)cc2)cc1 (stereo partly specified)	none (no result: Bfl-1 A1 inh, Neddylation inh, Vif imaging, dFosB activator)
Cc1[nH]n(-c2ccccc2)c(=O)c1/C=N/NC(=O)c1ccc(O)cc1O	Neddylation inh 61
C[C@@H]1CN([C@H](C)CO)C(=O)c2cc(NS(=O)(=O)c3ccccc3)ccc2O[C@@H]1CN(C)S(=O)(=O)c1ccc(Cl)cc1	none (no result: Bfl-1 A1 inh, Neddylation inh, Vif imaging, dFosB activator)
CN(C)c1ccc(/C=C/c2ccc3c4ccccc4ccc3[n+]2-c2ccccc2)cc1	dFosB activator 112.5 (no result: Bfl-1 A1 inh)
Cc1ccc(-c2cc(C(F)(F)F)c(C#N)c(SCC(=O)O)n2)cc1	none
COc1ccc(NC(=O)CC2C(=O)N(c3ccc(OC)cc3)C(=S)N2NC(=O)c2cccc(F)c2)cc1 (stereo unspecified)	none
O=[N+]([O-])c1ccc(Nc2nc(N/N=C\c3ccc4c(c3)OCO4)nc(N3CCCCC3)n2)cc1	dFosB activator 63 (no result: GSIS activator)
COc1ccc(S(=O)(=O)N(C)C[C@@H]2Oc3ccc(NS(=O)(=O)c4ccc(F)cc4)cc3C(=O)N([C@H](C)CO)C[C@@H]2C)cc1	none (no result: Bfl-1 A1 inh, Neddylation inh, Vif imaging, dFosB activator)
Cc1ccc(-c2nnc3sc(-c4ccncc4)nn23)cc1	GSIS activator 67, dFosB activator inconclusive
Cc1noc(C)c1S(=O)(=O)N(C)C[C@@H]1Oc2ccc(NC(=O)CCN3CCOCC3)cc2CC(=O)N([C@@H](C)CO)C[C@H]1C	none (no result: Bfl-1 A1 inh, Neddylation inh, Vif imaging, dFosB activator)
Cc1noc(C)c1NC(=O)N(C)C[C@H]1Oc2ccc(NC(=O)Cc3ccccc3)cc2C(=O)N([C@@H](C)CO)C[C@@H]1C	none (no result: Bfl-1 A1 inh, Neddylation inh, Vif imaging, dFosB activator)
CCCCOc1ccc(C(=O)Nc2ccc3c(c2)C(=O)NC3=O)cc1	none (not shown: Neddylation inh, Vif imaging)
